Only some compounds are listed: those with a hit (about 1.1% of all), similar ones and a draw of the others.
Apoferritin bind = binds horse apoferritin like a general anesthetic. P02791. apoferritin/1-aminoanthracene competitive binding, fluorescence. Potency, µM (top dose mostly 77.5 µM), inactives show at the top dose activity change, negative = displacement, actives largely listed as inhibitors. 350,000 tested, 0.074% active; further: on the % scale 0 is the no-effect control and ±100 the full control effect; nearly all actives have a fitted effect of over 20% in size
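Probe: 1-aminoanthracene (50% saturated, PBS). Protein: horse-spleen apoferritin, 10 uM. Incubation: 10 min, room temperature. Detection: 380 nm excitation, 535 nm emission. Analysis: normalized response, four-parameter Hill.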
GRP78 ERSR act = ER stress response induction in glioma; U87-MG GRP78 promoter luciferase reporter, 16 h; Potency, µM, inactives show at the top dose activation, usual class: activators; AID 602332; 420,000 tested, 0.02% active; further: series mostly up to about 76 µM; % of control where 0% means no effect; nearly all actives have a fitted effect of over 35% in size
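ERSR induction read as luciferase luminescence (Bright-Glo, 10 min at room temperature) in stably transfected human U87-MG glioma cells exposed to compounds for 16 h, using GRP78 as sensor.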
BCR signal inh = blocks chronic active B-cell receptor signaling. AID 493014. Potency, µM (titrated, usually from 46.1 µM), for inactives: at the top dose activity change, negative = inhibition, actives largely listed as inhibitors. 340,000 tested, 0.05% active. ABC-DLBCL IkBa-CBG/CBR reporter, luminescence ratio, 4 h; active means well fitted inhibition curve with a large enough effect in the signal ratio, with a control signal flat, not every such curve was filed as active; inconclusive means small, poorly fitted or top-dose-only effect, or effect the other way, or a change in a side signal; the % refers to the signal ratio;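 further: plate controls were basal doxycycline-induced cells for no effect and cells given 10 µM MG132 for full effect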
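TMD8 ABC-DLBCL cells carrying doxycycline-inducible green luciferase fused to IkappaBalpha plus unfused red luciferase were exposed to compounds (up to 46 uM) for 4 hrs at 37C. Activity came from the overlap-corrected green/red luminescence ratio.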
12-LOX inh = inhibitors of human 12S-lipoxygenase ALOX12; P18054; purified 12hLO, xylenol orange hydroperoxide absorbance; Potency, µM (highest dose often 108 µM), without a hit: top-dose activity change, negative = inhibition, most hits filed as inhibitors; 580,000 tested, 1.1% active; AID 1671190; further: on the % scale 0 is the no-effect control and ±100 the full control effect
Target sequence (P18054 whole entry, looked up): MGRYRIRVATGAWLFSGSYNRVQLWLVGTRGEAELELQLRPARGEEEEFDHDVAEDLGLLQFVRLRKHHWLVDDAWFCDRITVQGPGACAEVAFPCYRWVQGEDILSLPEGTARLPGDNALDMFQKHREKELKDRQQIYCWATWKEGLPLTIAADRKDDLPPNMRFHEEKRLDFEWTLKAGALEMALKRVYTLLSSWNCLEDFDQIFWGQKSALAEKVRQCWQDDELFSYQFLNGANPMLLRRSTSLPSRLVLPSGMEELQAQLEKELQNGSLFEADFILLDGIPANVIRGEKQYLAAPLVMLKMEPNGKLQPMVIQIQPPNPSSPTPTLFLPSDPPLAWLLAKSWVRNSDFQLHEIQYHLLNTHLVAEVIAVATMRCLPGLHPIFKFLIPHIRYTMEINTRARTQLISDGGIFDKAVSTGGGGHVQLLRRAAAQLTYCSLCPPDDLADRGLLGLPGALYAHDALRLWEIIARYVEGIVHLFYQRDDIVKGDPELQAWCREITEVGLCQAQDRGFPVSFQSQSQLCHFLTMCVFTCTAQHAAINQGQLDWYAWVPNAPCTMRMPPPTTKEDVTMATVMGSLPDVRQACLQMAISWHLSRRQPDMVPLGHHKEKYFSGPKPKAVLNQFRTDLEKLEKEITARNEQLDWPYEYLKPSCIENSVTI
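Hydroperoxide product was detected by ferrous iron/xylenol orange as the 573 to 405 nm absorbance ratio. Arachidonic acid at 40 uM (final) was turned over for 30 min at room temperature by 150 nM human 12hLO, pH 7.0 Hepes buffer, after 15 min compound preincubation.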
* hit, by the source's call; ? = inconclusive; nt = not tested or not shown; ! = not confirmed by another sample; [ ] = remark or other dose. Unless noted, the call rests on the fitted dose curve; in most records, active means well fitted curve in the direction sought with a large enough effect; inconclusive means small, poorly fitted or top-dose-only effect, or another doubt; inactive means no such curve, though single readings can be large; an effect the other way counts as inactive or inconclusive. Potency means the concentration at half of the fitted maximal effect.

SMILES	Apoferritin bind	GRP78 ERSR act	BCR signal inh	12-LOX inh
Cc1ccc(NC(=O)c2ccc(Nc3ccccc3F)nc2)cc1	-3.7%	-2.8%	3.8%	-7.7%
COc1cc(OC)c2cc(C(=O)N/N=C/c3cccc(OC)c3O)[nH]c2c1	-10.4%	-7.3%	?	-1.5%
O=C(Nc1ccc(Oc2ccccc2)cc1)c1cccc(CN2CCCC2=O)c1	nt	nt	nt	0.7%
Cc1ccccc1NC(=O)CNc1nc(Nc2ccccc2)nc(Nc2ccccc2)n1	nt	nt	nt	15.8µM*
CSC1=N/C(=C\C=C\c2ccco2)C(=O)S1	nt	nt	nt	3.16µM*
COc1ccc(Cl)cc1C(=O)N1CCC2(CC1)NC(=O)N(c1ccccc1)N2	nt	nt	nt	1.78µM*
CCN1C(=O)/C(=C\c2ccc(-c3cccc(C(=O)OC)c3)o2)SC1=Nc1ccc(C(=O)O)cc1	-7.9%	nt	1.0%	50.1µM*
O=[N+]([O-])c1ccccc1S(=O)(=O)Nc1ncccn1	-9.7%	-0.8%	-0.7%	-6.0%
O=C(OCn1nnc2ccccc2c1=O)C1CCCCC1	39.8µM*	-1.6%	-3.4%	-9.0%
CN(C)Cc1nnc(-c2ccc(Br)o2)o1	nt	nt	nt	0.8%
CCCN1C(=O)/C(=C/c2ccc(C)o2)SC1=Nc1ccc(OC)cc1	-18.7%	-5.9%	10.0%	12.6µM*
CCOc1ccc(N(CC(=O)Nc2ccccc2OC)S(=O)(=O)c2ccccc2)cc1	82.2%	-2.3%	15.8µM*	3.0%
Cc1ccc(OCc2n[nH]c(=S)n2N)cc1C	-0.8%	-4.4%	8.3%	?
CCn1cc[n+](C)c1P(c1ccccc1)c1ccccc1	-4.8%	-0.8%	0.0%	39.8µM*
CCc1nnc(N/N=C/c2c(F)cccc2Cl)n1N	5.6%	2.9%	?	-19.4%
O=C(Cn1nnc(-c2cc(C(F)(F)F)cc(C(F)(F)F)c2)n1)NNC(=S)Nc1ccc(Cl)cc1	-5.9%	-2.4%	19.5%	17.8µM*
CN(C)CCN1C(=O)C(O)=C(C(=O)c2cc3ccccc3o2)C1c1ccc(N(C)C)cc1 (configuration not stated)	-9.0%	-4.8%	0.5%	5.5%
CCOC(=O)c1c(C)sc2c1OC(N)=C(C#N)C21C(=O)N(Cc2cccc(F)c2)c2ccccc21 (configuration not stated)	nt	nt	nt	41.3%
CCCCCCCCCCS(=O)(=O)N/N=C/c1ccc(O)cc1	15.8µM*	1.4%	22.8%	?
CCC(=O)OC1(C)C(=O)C=C2C=C(c3ccc(C#N)cc3)OC=C2C1=O (configuration not stated)	nt	-3.1%	nt	5.62µM*
CC(C)NC(=S)N/N=C/c1ccc([N+](=O)[O-])cc1	nt	nt	nt	5.7%
COc1ccc(C(=O)NC(=S)NCc2ccco2)cc1OC	-7.8%	-2.2%	-19.6%	?
CC(C)CC1Nc2ncnc(N3CCOCC3)c2N(Cc2ccc(Cl)cc2)C1=O (configuration not stated)	nt	-1.4%	-0.3%	7.94µM*!
COc1ccc2ccc(O)c(CN3CCN(S(=O)(=O)c4cccc(C(F)(F)F)c4)CC3)c2c1	nt	1.7%	?	-14.2%
CCOC(=O)C1CCN(Cc2cccc(Oc3ccc(Cl)cc3)c2)CC1	-4.9%	-4.3%	-0.3%	1.41µM*
SMILES	Apoferritin bind	GRP78 ERSR act	BCR signal inh	12-LOX inh
CCCc1noc(-c2ccn3c(CNC(=O)Cc4ccccc4OC)nnc3c2)n1	nt	nt	nt	50.1µM*
CCNC(=S)N/N=C/c1cc(C)ccc1C	-3.7%	-2.7%	?	39.8µM*
NNC(=O)/C(=C/c1cccs1)NC(=O)c1ccccc1Cl	?	-3.3%	11.2µM*	-4.6%
CN1c2ccccc2N(C)C1(C)c1cccc2ccccc12	-21.8%	4.9%	5.2%	35.5µM*
COc1cccc(NC(=S)NC(C)c2ccc(OC)c(OC)c2)c1 (configuration not stated)	-9.7%	2.6%	-12.0%	-16.4%
COc1ccc(N2CCN(C(=O)CNC(=O)Cc3ccc(Cl)cc3)CC2)cc1	-5.5%	-6.4%	-12.7%	31.6µM*
NC(c1ccccc1)c1nnc2n1CCN(C(=O)N1CCCC1)C2 (configuration not stated)	nt	nt	nt	7.94µM*
Cc1ccc(CN2C(=O)NC3(CCCN(C(=O)c4cc5ccccc5[nH]4)C3)C2=O)cc1 (configuration not stated)	nt	nt	nt	12.6µM*
CC(=O)N1CCN(c2ccc(NCc3ccc(C)cc3)cc2)CC1	?	-1.0%	-0.1%	?
CSCC(=O)N1C[C@@H](NC(=O)Nc2ccc(F)cc2F)C[C@H]1C(=O)N[C@@H](Cc1cccs1)C(N)=O	nt	nt	nt	15.5%
COc1ccc(Cc2n[nH]c(=S)n(N)c2=O)cc1	-10.6%	-4.1%	-1.9%	25.1µM*
CS(=O)(=O)c1ccc(S(=O)CC(=O)Oc2ccc(Cl)cc2)c([N+](=O)[O-])c1 (configuration not stated)	-18.9%	-15.3%	17.8µM*	nt
O=C(Cc1ccc(Cl)cc1)N1CCC(c2n[nH]c(=O)n2Cc2ccc(F)cc2)CC1	nt	nt	nt	14.1µM*
O=C(Oc1cccc2cccnc12)c1ccc(Br)o1	-9.8%	-4.2%	-1.3%	0.0%
Cc1ccc(-n2nnc(-c3nccs3)n2)cc1	?	-11.2%	?	-21.0%
CN(Cc1ccc(F)cc1)c1ccc2ncc(Nc3cccc(O)c3)n2n1	nt	nt	nt	20.6%[176 µM]
CC(=O)Nc1ccc(-c2csc(Nc3ccccn3)n2)cc1	-6.8%	-3.9%	?	-20.0%
CC(=O)N1CCN(c2nc3c(s2)CC(C(=O)Nc2cc(F)cc(F)c2)CC3)CC1 (configuration not stated)	nt	nt	nt	7.0%
O=C(Nc1cnc(N2CCC(N3CCCCC3)CC2)c(C(=O)O)c1)c1ccc(Br)cc1	7.4%	nt	-7.1%	39.8µM*
CCCCc1ccc(NC(=S)NCCCO)cc1	nt	nt	nt	-39.0%
COCCN(Cc1cc2cc(C)cc(C)c2nc1Cl)C(=O)Nc1ccccc1	-4.6%	-2.2%	16.4µM*	19.6%
CCOC(=O)CN1CCN(c2nc3c(c(=O)[nH]c(=O)n3C)n2Cc2cccc3ccccc23)CC1	nt	nt	nt	-16.3%
CCCC1=[N+](CC)CCn2c(C)ccc21	-11.1%	-3.5%	-0.9%	20µM*
CCCc1ccc(C(=O)NNC(=O)c2ccc(Br)cc2)cc1	10.3%	-5.5%	?	-11.8%
Clc1cccc(/C=N/Nc2ccc(Cl)c(Cl)c2)c1	nt	nt	nt	5.62µM*
SMILES	Apoferritin bind	GRP78 ERSR act	BCR signal inh	12-LOX inh
CC(C)NC(=S)N/N=C/c1ccc(C(C)(C)C)cc1	-16.0%	2.0%	-0.5%	31.6µM*
COc1cccc(/C=N/NC(=O)c2cc3c(OC)ccc(OC)c3[nH]2)c1O	93.6%	-4.6%	3.16µM*	9.2%
CC(=O)Nc1ccc(NC(=O)Cn2ccc3cc(Cl)ccc32)cc1	nt	nt	nt	-22.1%
Cc1cccc(NC(=O)CN2C(=O)N/C(=C/c3ccc(C)o3)C2=O)c1	-7.8%	-4.5%	?	?
Oc1ccc(/C=N/n2cc(-c3ccccc3)[nH]c2=S)cc1	-6.1%	1.0%	18.3%	15.8µM*
CCOc1ccc(-c2nc(SCC(=O)c3ccccc3)n[nH]2)cc1	?	3.6%	nt	?
CC(=O)C1=C(O)C(=Cc2ccccc2)OC1=O	nt	-2.5%	nt	14.1µM*
NC(=O)c1c(NC(=O)c2cccs2)sc2c1CCCCCC2	32.3%	4.7%	1.2%	?
C[N+](C)(C)CCOC(c1ccccc1)c1ccccc1	nt	nt	nt	-0.2%
CNC(=O)c1ccc(CN(C(=O)c2ccsc2)C2CC2)cc1	nt	nt	nt	47.0%
CCOC(=O)C1=C(C)N(C[C@@H]2CC[C@@H](Cc3ccc(-c4ccccc4)cc3)O2)C(=O)NC1c1ccc(C(F)(F)F)cc1 (some centres not stated)	nt	-0.1%	1.5%	-7.7%

High-throughput results: PubChem, National Center for Advancing Translational Sciences (NCATS)
